The record followed here is PubChem BioAssay (EPA / NIEHS).

Calls of active or inactive are those of the source. Rule for the calls: active = hit-call score of the fitted dose curve at least 0.9, where 1 is the maximum; inactive = score below 0.9.

What all share (conditions): mRNA level, 48 h; actives raise or lower the signal
Read-out in test [1]: Paternally Expressed 10 (PEG10), PEG10 (gene 23089)
As to the kind of experiment: LTEA_HepaRG_PEG10: Life Technologies and Expression Analysis (LTEA) Assay for Paternally Expressed 10 (PEG10) using HepaRG (AID 2283520). In outline:
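Differentiated HepaRG cells exposed 48 h in serum-free induction medium to eight half-log concentrations topping at 100 uM, 0.5% DMSO, in duplicate. PEG10 mRNA quantified by TaqMan qRT-PCR, normalized to ACTB, GAPDH and POLR2A; bidirectional fit versus DMSO.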

Read-out in test [2]: Nuclear factor NF-kappa-B p105 subunit (Homo sapiens) (UniProt P19838)
As to the kind of experiment: LTEA_HepaRG_NFKB1: Life Technologies and Expression Analysis (LTEA) Assay for Nuclear Factor Kappa B Subunit 1 (NFKB1) using HepaRG (AID 2283521). The gist of the method:
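Human HepaRG cells receive eight half-log concentrations, highest 100 uM, for 48 h. NFKB1 expression is then quantified by qRT-PCR and analysed for up- or down-regulation relative to 0.5% DMSO vehicle.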

Read-out in test [3]: Protein phosphatase 2A (PPP2R4), PTPA (gene 5524)
Put plainly: LTEA_HepaRG_PPP2R4: Life Technologies and Expression Analysis (LTEA) Assay for Protein phosphatase 2A (PPP2R4) using HepaRG (AID 2283522). The gist of the method:
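Differentiated human HepaRG cells in serum-free induction medium were exposed 48 h to 8 concentrations (top 100 µM, half-log steps, duplicate) in 0.5% DMSO. PPP2R4 mRNA was measured by TaqMan qRT-PCR, normalised to ACTB, GAPDH and POLR2A, and fitted bidirectionally versus DMSO.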

Read-out in test [4]: Phosphatase and tensin (PTEN), PTEN (gene 5728)
Put plainly: LTEA_HepaRG_PTEN: Life Technologies and Expression Analysis (LTEA) Assay for Phosphatase and tensin (PTEN) using HepaRG (AID 2283523). In outline:
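Read-out is PTEN transcript level by multiplexed TaqMan qRT-PCR after 48 h chemical treatment of human HepaRG cultures in serum-free induction medium. Concentrations spanned 100 uM downward in half-log steps, 0.5% DMSO throughout; activity fitted in both directions against vehicle.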

Read-out in test [5]: solute carrier (SLC22A1), SLC22A1 (gene 6580)
Put plainly: LTEA_HepaRG_SLC22A1: Life Technologies and Expression Analysis (LTEA) Assay for solute carrier (SLC22A1) using HepaRG (AID 2283524). The gist of the method: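 HepaRG (human liver line), 48 h dosing in serum-free induction medium; 8 conc., half-log down from 100 uM, 0.5% DMSO vehicle, duplicates. Endpoint: SLC22A1 mRNA, qRT-PCR, housekeeping-normalized; gain/loss fit vs DMSO.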

Read-out in test [6]: Pyruvate Dehydrogenase Kinase 4 (PDK4), PDK4 (gene 5166)
Put plainly: LTEA_HepaRG_PDK4: Life Technologies and Expression Analysis (LTEA) Assay for Pyruvate Dehydrogenase Kinase 4 (PDK4) using HepaRG (AID 2283525). The gist of the method:
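In this multiplexed human HepaRG expression assay, cells are treated 48 h with test chemicals across an eight-point range starting at 100 uM. PDK4 mRNA changes, normalized to ACTB/GAPDH/POLR2A, are fitted in both directions relative to vehicle.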

Read-out in test [7]: NAD(P)H dehydrogenase [quinone] 1 (NQO1), NQO1 (gene 1728)
As to the kind of experiment: LTEA_HepaRG_NQO1: Life Technologies and Expression Analysis (LTEA) Assay for NAD(P)H dehydrogenase [quinone] 1 (NQO1) using HepaRG (AID 2283526). The gist of the method: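 Differentiated human HepaRG cells in serum-free induction medium, dosed in duplicate for 48 h at 8 half-log concentrations up to 100 uM in 0.5% DMSO. NQO1 mRNA by qRT-PCR normalized to ACTB, GAPDH, POLR2A; bidirectional fit versus DMSO baseline.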

Read-out in test [8]: succinate dehydrogenase complex iron sulfur subunit B (SDHB), SDHB (gene 6390)
As to the kind of experiment: LTEA_HepaRG_SDHB: Life Technologies and Expression Analysis (LTEA) Assay for succinate dehydrogenase complex iron sulfur subunit B (SDHB) using HepaRG (AID 2283528). The gist of the method:
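A human HepaRG culture in serum-free induction medium received test chemicals for 48 h over an eight-point range capped at 100 uM. SDHB expression change was quantified by qRT-PCR.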

Read-out in test [9]: Signal transducer and activator of transcription 3 (Homo sapiens) (UniProt P40763)
Put plainly: LTEA_HepaRG_STAT3: Life Technologies and Expression Analysis (LTEA) Assay for Signal transducer and activator of transcription (STAT3) using HepaRG (AID 2283529). The gist of the method: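 Read-out is STAT3 mRNA level by qRT-PCR, normalized to three housekeeping genes, in human HepaRG liver cells treated for 48 h. Concentrations ran from 100 uM downward in half-log steps; curves were fitted for gain or loss relative to 0.5% DMSO.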

Read-out in test [10]: solute carrier (SLCO1B1), SLCO1B1 (gene 10599)
Put plainly: LTEA_HepaRG_SLCO1B1: Life Technologies and Expression Analysis (LTEA) Assay for solute carrier (SLCO1B1) using HepaRG (AID 2283530). In outline:
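Human HepaRG cultures treated for 48 h with an eight-concentration half-log series topping at 100 uM; SLCO1B1 measured by qRT-PCR and fitted bidirectionally relative to DMSO.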

Read-out in test [11]: sulfotransferase 2A1 (SULT2A1), SULT2A1 (gene 6822)
Put plainly: LTEA_HepaRG_SULT2A1: Life Technologies and Expression Analysis (LTEA) Assay for sulfotransferase 2A1 (SULT2A1) using HepaRG (AID 2283531). The gist of the method: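 Gene-expression endpoint in a human liver cell line: SULT2A1 mRNA change after 48 h chemical treatment, curves fitted in both directions relative to 0.5% DMSO vehicle. Concentrations spanned eight half-log steps from 100 uM.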

Read-out in test [12]: Transforming Growth Factor (TGFA), TGFA (gene 7039)
Put plainly: LTEA_HepaRG_TGFA: Life Technologies and Expression Analysis (LTEA) Assay for Transforming Growth Factor (TGFA) using HepaRG (AID 2283532). In outline:
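HepaRG (human liver line), 48 h exposure, 8 conc. half-log down from 100 uM, 0.5% DMSO vehicle, duplicates; serum-free induction medium. TGFA mRNA by TaqMan qRT-PCR, ACTB/GAPDH/POLR2A normalization; gain/loss fit vs DMSO.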

Read-out in test [13]: Transforming Growth Factor (TGFB1), TGFB1 (gene 7040)
Put plainly: LTEA_HepaRG_TGFB1: Life Technologies and Expression Analysis (LTEA) Assay for Transforming Growth Factor (TGFB1) Transporter using HepaRG (AID 2283533). The gist of the method: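 Eight-point concentration-response (max 100 uM, half-log) in HepaRG under serum-free induction conditions, 48 h. TGFB1 mRNA by qRT-PCR, housekeeping-normalized.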

Read-out in another test: TIMP1, TIMP1 (gene 7076)
Put plainly: LTEA_HepaRG_TIMP1: Life Technologies and Expression Analysis (LTEA) Assay for TIMP1 using HepaRG (AID 2283534).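 Note: TaqMan qRT-PCR signal normalized to ACTB GAPDH and POLR2A housekeeping genes.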 In outline:
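TIMP1 induction or repression in HepaRG cells after 48 h chemical exposure (eight concentrations, highest 100 uM), assessed by normalized qRT-PCR with bidirectional fitting to DMSO controls.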

Read-out in test [14]: Tumor necrosis factor receptor 1 (TNFRSF1A), TNFRSF1A (gene 7132)
As to the kind of experiment: LTEA_HepaRG_TNFRSF1A: Life Technologies and Expression Analysis (LTEA) Assay for Tumor necrosis factor receptor 1 (TNFRSF1A) using HepaRG (AID 2283535). In outline: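 Assay uses 48 h chemical treatment of differentiated HepaRG monolayers, tested in duplicate at eight concentrations from 100 uM downward in 0.5% DMSO. mRNA is normalized to ACTB, GAPDH and POLR2A, with induction or suppression fitted relative to vehicle.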

Read-out in test [15]: Thyroid Hormone Responsive (THRSP), THRSP (gene 7069)
As to the kind of experiment: LTEA_HepaRG_THRSP: Life Technologies and Expression Analysis (LTEA) Assay for Thyroid Hormone Responsive (THRSP) using HepaRG (AID 2283536). The gist of the method: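 mRNA induction or loss relative to 0.5% DMSO vehicle was fitted bidirectionally across an eight-point curve whose highest exposure was 100 uM. Human HepaRG liver cells received chemicals in duplicate over 48 h before RNA extraction.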

Read-out in test [16]: UDP glucuronosyltransferase (UGT1A1), UGT1A1 (gene 54658)
Put plainly: LTEA_HepaRG_UGT1A1: Life Technologies and Expression Analysis (LTEA) Assay for UDP glucuronosyltransferase (UGT1A1) using HepaRG (AID 2283538). In outline: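 HepaRG cells, 0.5% DMSO vehicle, 48 h exposure in serum-free induction medium to 8-point half-log series topping at 100 uM, in duplicate. UGT1A1 mRNA by Fluidigm qRT-PCR, normalized to ACTB/GAPDH/POLR2A; bidirectional fit versus DMSO.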

Read-out in test [17]: Cellular tumor antigen p53 (Homo sapiens) (UniProt P04637)
As to the kind of experiment: LTEA_HepaRG_TP53: Life Technologies and Expression Analysis (LTEA) Assay for Tumor Protein P53 (TP53) using HepaRG (AID 2283537). In outline:
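Gain or loss of TP53 mRNA signal is scored relative to 0.5% DMSO after 48 h chemical treatment of HepaRG liver cells, tested in duplicate at eight half-log concentrations up to 100 uM.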

Read-out in test [18]: matrix metalloproteinase-3 (MMP3), MMP3 (gene 4314)
As to the kind of experiment: LTEA_HepaRG_MMP3: Life Technologies and Expression Analysis (LTEA) Assay for matrix metalloproteinase-3 (MMP3) using HepaRG (AID 2283519). In outline: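 HepaRG, human; 48 h dosing, 8 conc. (max 100 uM, half-log), duplicate, 0.5% DMSO. Readout: MMP3 transcript by Fluidigm TaqMan qRT-PCR, ACTB/GAPDH/POLR2A-normalised. Gain or loss fitted vs DMSO.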

Sequence of Cellular tumor antigen p53 (Homo sapiens) (P04637 whole entry, looked up): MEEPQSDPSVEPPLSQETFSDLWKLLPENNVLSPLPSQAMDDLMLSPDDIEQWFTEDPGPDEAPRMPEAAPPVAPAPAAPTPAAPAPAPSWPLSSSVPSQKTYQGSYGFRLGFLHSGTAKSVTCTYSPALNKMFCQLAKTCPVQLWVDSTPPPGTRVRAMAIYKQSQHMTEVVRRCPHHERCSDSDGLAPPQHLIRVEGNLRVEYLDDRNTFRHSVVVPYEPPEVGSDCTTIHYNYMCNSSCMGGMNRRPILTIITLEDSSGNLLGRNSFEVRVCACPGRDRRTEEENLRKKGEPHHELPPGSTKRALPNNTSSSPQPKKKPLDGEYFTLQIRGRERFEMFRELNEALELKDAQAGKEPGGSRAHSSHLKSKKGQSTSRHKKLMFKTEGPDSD
Sequence of Nuclear factor NF-kappa-B p105 subunit (Homo sapiens) (P19838 whole entry, looked up): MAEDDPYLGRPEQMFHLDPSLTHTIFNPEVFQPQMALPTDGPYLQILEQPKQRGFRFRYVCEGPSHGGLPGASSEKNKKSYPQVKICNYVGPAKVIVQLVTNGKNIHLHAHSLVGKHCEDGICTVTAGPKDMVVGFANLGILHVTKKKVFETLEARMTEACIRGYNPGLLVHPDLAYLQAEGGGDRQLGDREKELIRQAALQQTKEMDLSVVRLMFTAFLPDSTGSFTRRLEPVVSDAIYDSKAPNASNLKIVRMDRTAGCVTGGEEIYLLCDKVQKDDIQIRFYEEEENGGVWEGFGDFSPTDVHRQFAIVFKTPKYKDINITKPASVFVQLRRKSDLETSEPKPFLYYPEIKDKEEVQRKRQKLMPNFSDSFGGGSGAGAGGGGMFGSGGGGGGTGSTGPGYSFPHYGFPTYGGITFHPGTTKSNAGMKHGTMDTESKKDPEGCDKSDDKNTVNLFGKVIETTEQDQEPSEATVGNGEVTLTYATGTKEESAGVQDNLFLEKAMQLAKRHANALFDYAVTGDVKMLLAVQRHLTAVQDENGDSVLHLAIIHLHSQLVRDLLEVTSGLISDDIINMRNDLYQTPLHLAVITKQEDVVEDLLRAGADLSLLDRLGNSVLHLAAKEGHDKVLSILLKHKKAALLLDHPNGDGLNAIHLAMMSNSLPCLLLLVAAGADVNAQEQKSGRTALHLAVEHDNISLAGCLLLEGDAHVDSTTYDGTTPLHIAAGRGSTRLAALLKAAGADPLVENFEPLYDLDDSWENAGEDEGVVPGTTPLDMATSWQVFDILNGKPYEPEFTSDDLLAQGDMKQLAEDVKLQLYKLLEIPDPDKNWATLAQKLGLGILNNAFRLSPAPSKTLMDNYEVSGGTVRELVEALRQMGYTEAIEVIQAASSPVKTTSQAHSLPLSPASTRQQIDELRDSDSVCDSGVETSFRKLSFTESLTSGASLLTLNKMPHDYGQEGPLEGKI
Sequence of Signal transducer and activator of transcription 3 (Homo sapiens) (P40763 whole entry, looked up): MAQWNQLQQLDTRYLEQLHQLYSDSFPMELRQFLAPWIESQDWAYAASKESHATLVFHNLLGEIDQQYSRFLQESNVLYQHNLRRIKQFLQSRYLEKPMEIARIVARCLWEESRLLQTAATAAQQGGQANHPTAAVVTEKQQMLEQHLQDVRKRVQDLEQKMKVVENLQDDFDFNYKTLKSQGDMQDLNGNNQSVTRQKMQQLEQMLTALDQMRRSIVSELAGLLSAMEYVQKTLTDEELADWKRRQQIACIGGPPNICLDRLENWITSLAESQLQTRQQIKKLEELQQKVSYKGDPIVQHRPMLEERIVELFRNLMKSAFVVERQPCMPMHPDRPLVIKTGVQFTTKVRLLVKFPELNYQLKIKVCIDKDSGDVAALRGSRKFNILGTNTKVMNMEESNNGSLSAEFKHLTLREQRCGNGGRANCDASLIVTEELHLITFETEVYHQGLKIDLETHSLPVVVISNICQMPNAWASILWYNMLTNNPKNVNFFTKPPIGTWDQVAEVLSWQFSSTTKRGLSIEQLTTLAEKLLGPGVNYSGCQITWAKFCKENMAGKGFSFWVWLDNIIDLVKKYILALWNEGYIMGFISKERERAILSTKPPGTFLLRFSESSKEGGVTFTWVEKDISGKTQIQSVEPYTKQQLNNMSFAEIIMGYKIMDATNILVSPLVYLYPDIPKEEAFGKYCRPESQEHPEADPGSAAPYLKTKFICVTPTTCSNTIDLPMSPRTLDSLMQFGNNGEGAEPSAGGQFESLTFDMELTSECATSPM

What is called AC50 is the concentration giving half of the maximal activity seen. `N#CSCSc1nc2ccccc2s1`: the AC50 in test [1] is 50 µM (active); in test [5], 76.7 µM (active); in test [6], 32.9 µM (active); in [10] it was 95.8 µM (active); in test [15], 77.7 µM (active). Also, the compound was called inactive in test [2], in test [3], in [4], in [7], in test [8] and in test [9]. The outcome is “inactive” in test [11]; “inactive” in test [12]; “inactive” in test [13]; “inactive” in the test with TIMP1, TIMP1 (gene 7076); “inactive” in test [14]; “inactive” in test [16].

In the case of `C[C@]12CC[C@@H]3c4ccc(O)cc4C[C@@H](CCCCCCCCCS(=O)CCCC(F)(F)C(F)(F)F)[C@H]3[C@@H]1CC[C@@H]2O` (some centres undefined), the AC50 in [1] was 5.19 µM (active); in [2] it was 0.0508 µM (active); in [3] it was 0.0315 µM (active); in test [6] it was 12.7 µM (active); in [7], 0.0555 µM (active); in test [8] it was 11.6 µM (active). The concentration at half-maximal activity (AC50) in test [10] was 25 µM (active); in [11] it was 24.9 µM (active); in test [12], 0.0998 µM (active); in test [13] it was 0.121 µM (active); in test [14] it was 0.0802 µM (active); in test [15] it was 13.7 µM (active). For the same compound, the figures for the half-maximal activity concentration (AC50) in test [17] and in test [16] were 0.0628 µM (active) and 26.9 µM (active), respectively. The outcome in [4] was “inactive”; in test [9], “inactive”; with TIMP1, TIMP1 (gene 7076) it was “inactive”.

Consider `N[C@@H](Cc1cc(I)c(Oc2ccc(O)c(I)c2)c(I)c1)C(=O)O`, for which the compound was called inactive in [18], in test [3], in [4], in test [7], in test [8] and in test [9]. The outcome is “inactive” in test [12]; “inactive” in the test with TIMP1, TIMP1 (gene 7076); “inactive” in test [14]; “inactive” in [17]. The AC50 is 8.92 µM (active) in [1]; 0.0111 µM (active) in [6]; 27.5 µM (active) in test [10]; 27.1 µM (active) in [11]; 63.2 µM (active) in test [13]; 67.4 µM (active) in test [15]. For the same compound, the AC50 in test [16] is 40 µM (active).

Consider `O=C(O)C1(C(=O)Nc2ccc(Cl)cc2Cl)CC1`, for which the AC50 in [18] is 50 µM (active); in test [1], 39.8 µM (active); in [2] it was 22.9 µM (active); in test [3], 61.9 µM (active); in [6], 7.18 µM (active); in [8], 78.4 µM (active). Besides, the AC50 in test [10] was 77.1 µM (active); in test [11], 87.4 µM (active); in test [15], 78 µM (active). For the same compound, the outcome in [4] was “inactive”; in [7] it was “inactive”; in test [9], “inactive”; in [12], “inactive”; in [13], “inactive”; with TIMP1, TIMP1 (gene 7076) it was “inactive”. Besides, the compound was classed as inactive in test [14], in test [17] and in test [16].
